Screens from PubChem BioAssay.
D2 ag-1 – Beta-Arrestin HTS for Positive Allosteric Modulators of the Human D2 Dopamine Receptor: Agonists; D(2) dopamine receptor (Homo sapiens), P14416; DiscoveRx PathHunter D2 beta-arrestin, luminescence, 90 min; 100% = 57 uM dopamine signal; activation, % (test concentration not listed); hit rate 0.084% among 360,000; in the data active means activation above about 40%; inconclusive means between about 15% and that limit
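Agonist mode: compounds alone added to overnight-plated D2 PathHunter cells for 90 min at 37 C, with 57 uM final dopamine (EC100) defining full response. Beta-arrestin recruitment detected by chemiluminescent reagent, read after 1 h at ambient temperature.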
B2AR arrestin – qHTS assay of beta-arrestin-biased ligands of beta2-adrenergic receptor; Beta-2 adrenergic receptor (Homo sapiens), P07550; beta-arrestin recruitment to beta2AR, cell-based reporter; Potency, µM (series often up to 46.1 µM), without a hit: at the top dose activation, most hits filed as activators; hit rate 0.02% among 330,000; AID 492947, 2010; active means well fitted activation curve with a large enough effect; inconclusive means small, poorly fitted or top-dose-only effect;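 further: potency means the concentration at half of the fitted maximal effect; 0% = DMSO controls and full agonism = EC100 isoproterenol or metaproterenol; nearly all actives have a fitted effect of over 65% in size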
Target sequence (P07550 whole entry, looked up): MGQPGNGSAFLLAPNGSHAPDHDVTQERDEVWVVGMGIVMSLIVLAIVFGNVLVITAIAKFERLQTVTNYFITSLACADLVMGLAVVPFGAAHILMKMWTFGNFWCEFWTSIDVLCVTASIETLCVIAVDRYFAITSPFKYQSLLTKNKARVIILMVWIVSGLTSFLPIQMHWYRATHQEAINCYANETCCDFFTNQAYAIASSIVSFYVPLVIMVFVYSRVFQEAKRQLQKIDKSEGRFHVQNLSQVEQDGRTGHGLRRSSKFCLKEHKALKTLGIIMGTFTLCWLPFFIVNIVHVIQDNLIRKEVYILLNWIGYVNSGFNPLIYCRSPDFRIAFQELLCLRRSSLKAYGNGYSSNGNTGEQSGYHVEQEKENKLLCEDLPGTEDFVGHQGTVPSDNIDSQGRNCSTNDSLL
D2 antagonist – HTS Assay for Allosteric Antagonists of the Human D2 Dopamine Receptor: Primary Screen for Antagonists. HEK293 TREx D2 cells, calcium flux, dopamine EC80. inhibition, % at 10 µM. D(2) dopamine receptor (Homo sapiens), P14416. AID 485344, 2010. hit rate 2% among 340,000; in the data active means inhibition above about 30%; inactive means below that, where a call was filed; further: 0% is about no effect
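Compounds are added to dye-loaded, induced HEK293 T-REx cells coupled to calcium release via D2; after a 3 min kinetic read an EC80 dopamine stimulus is given and fluorescence is recorded for 3 more min.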
D2 PAM-1 – HTS Assay for Positive Allosteric Modulators of the Human D2 Dopamine Receptor: Primary Screen for Potentiators | HEK293 T-REx D2, calcium flux, EC20 dopamine potentiation | hit rate 0.34% among 340,000 | D(2) dopamine receptor (Homo sapiens), P14416 | AID 485347, 2010 | potentiation, % at 10 µM;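 active means potentiation over 3 SD above the plate norm, cut at about 30% in these data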; further: 0% is about no effect
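Using a no-wash calcium dye in inducible, force-coupled HEK293 Trex cells expressing D2, we tracked fluorescence each second for 180 s after compound, then for 180 s after EC20 dopamine to detect augmented signalling.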
D2 PAM-2 – Beta-Arrestin HTS for Positive Allosteric Modulators of the Human D2 Dopamine Receptor: Potentiators; DiscoveRx D2 beta-arrestin cells, luminescence, 90 min; 100% = 57 uM dopamine signal; potentiation, % (no concentration beside the values); hit rate 0.23% among 360,000; AID 624464, 2012; in the data active means potentiation above about 50%; inconclusive means mostly about 30% to 49%
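D2 cells co-treated with compound plus 50 nM dopamine (EC20) for 90 min at 37 deg C to detect potentiation. Beta-arrestin recruitment was read as enzyme-fragment luminescence after 1 h at ambient temperature. Full response was set by 57 uM dopamine.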
D2 ag-2 – HTS Assay for Allosteric Agonists of the Human D2 Dopamine Receptor: Primary Screen for Agonists; D(2) dopamine receptor (Homo sapiens), P14416; HEK293 T-REx D2 cells, calcium flux agonist mode; activation, % at 2 µM; hit rate 0.53% among 340,000;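 active means activation over 3 SD above normal in the single-dose calcium agonist read, cut at about 30% in these data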; further: 0% is about no effect
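Tetracycline-induced HEK293 T-REx cells with force-coupled D2 receptor, plated overnight at 30 C, loaded with no-wash calcium dye. After a 10 s baseline, compound was pin-added and calcium flux read kinetically for 180 s; calcium rises flagged agonists.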
* = called active by the depositor; ? = inconclusive; nt = not tested or not shown. Most compounds without a hit are left out; they make up all but 2.4% or so of the library.

SMILES	D2 ag-1	B2AR arrestin	D2 antagonist	D2 PAM-1	D2 PAM-2	D2 ag-2
CCOC(=O)N1CCC(N(CCN(C)C)C(=S)Nc2ccccc2OCC)CC1	-4.8	-0.8%	10.8	1.0	-15.0	0.4
CCOC(=O)C(=CNc1ccc(OC)cc1[N+](=O)[O-])C(=O)OCC	9.1	-0.3%	31.3*	-4.5	8.4	1.8
CC(C)(C)c1ccc(C(=O)NCCCNC(=O)c2ccco2)cc1	-2.6	-0.2%	12.8	-3.0	-3.5	0.2
CC(=O)c1ccccc1OCCCCN1CCCCC1	-5.4	-0.1%	58.5*	-28.1	-4.8	1.6
Cn1c(=O)c(C(=O)c2ccc(S(C)(=O)=O)c(Cl)c2Cl)c(O)c2ccccc21	1.0	nt	nt	nt	1.3	nt
CCN(CC)c1ccc2cc(-c3nc4ccccc4n3C)c(=O)oc2c1	1.6	0.3%	39.6*	-8.3	6.5	71.6*
Cc1nc(-c2cccc(S(=O)(=O)N3CCOCC3)c2)cs1	-2.3	-1.0%	34.7*	13.9	-3.5	0.2
CSc1ccccc1C(=O)NCCCn1ccnc1	4.6	-0.6%	-7.9	6.6	-0.6	-0.4
COc1ccc(NC(=O)CSc2ccccn2)c([N+](=O)[O-])c1	6.6	-0.6%	31.3*	-2.7	-4.6	-0.3
CCOc1ccc(NC(=O)C2CCN(S(=O)(=O)c3cccs3)CC2)cc1	4.7	-1.2%	-1.3	32.0*	10.9	-2.0
Cc1ccc(Cn2c(SCc3ccc(C(=O)N4CCCCCC4)cc3)nc3ccncc32)cc1	nt	nt	nt	1.4	nt	nt
OCCC1CN(Cc2cccc(-n3cccn3)c2)CCN1Cc1ccccc1 (stereo not drawn)	-1.8	0.2%	57.8*	-21.9	-25.5	0.2
CC(=O)COC(=O)C1CCN(S(=O)(=O)c2cc([N+](=O)[O-])ccc2Cl)CC1	-1.6	-0.1%	-9.5	-3.3	14.2	0.3
CCCC(C(=O)NNC(=O)c1cc(C)oc1C)c1ccccc1 (stereo not drawn)	-2.1	-0.6%	nt	nt	-6.0	nt
O=C(CCc1ccc(F)c(F)c1)NC1CCCN(Cc2ccc(Cl)cc2)C1 (stereo not drawn)	-2.8	0.3%	-15.3	-2.6	-23.9	1.0
CCOc1ccc(OCC)c(NC(=O)C2CCN(S(=O)(=O)c3ccc(Br)s3)CC2)c1	nt	nt	nt	2.0	nt	nt
O=C(Cn1cccc1C(=O)c1ccccc1)NCCN1CCOCC1	-2.0	-2.3%	54.9*	-15.1	-4.2	0.8
COC(=O)c1ccccc1NC(=O)NC1CCN(Cc2ccccc2)CC1	3.2	-0.1%	63.9*	-18.7	-16.6	0.9
c1c(C2CCCCC2)n[nH]c1CN1CCCCC1	-0.6	0.5%	40.1*	-22.2	-42.4	0.4
COc1cccc(N2CCN(Cc3ccsc3)CC2)c1	0.2	0.2%	48.0*	-22.8	-18.4	17.8
COc1ccc(CCNS(=O)(=O)c2ccc3c(c2)OCCO3)cc1OC	-0.8	-1.4%	1.5	105.5*	-3.8	0.4
O=C(CC1NCCc2ccccc21)Nc1ccccc1 (stereo not drawn)	1.5	0.3%	-11.0	-18.7	-19.9	-0.1
COc1ccc2nc(NC(=O)C3CCN(S(=O)(=O)c4cnc[nH]4)CC3)sc2c1	-1.0	0.2%	32.3*	15.8	-7.3	-0.1
COc1ccc(NC(=O)CN2CCN(c3ccc(F)cc3)CC2)cc1Cl	-3.3	-2.8%	5.4	-4.5	-20.0	0.8
COc1cccc(CC2(CO)CCCN(Cc3ccc(CN4CCCCC4)s3)C2)c1 (stereo not drawn)	-5.2	-0.6%	39.6*	-18.0	-19.3	-0.5
CCOC(=O)CSc1nnc(COc2ccc3ccccc3c2)o1	-1.1	0.5%	34.0*	5.8	-0.2	0.2
O=[N+]([O-])c1ccc(CN2CCN(c3ccccc3Cl)CC2)o1	-4.4	-0.2%	-10.3	-10.4	-5.0	0.6
